Test results published in PubChem BioAssay (NCI).
About 79,000 compounds went through this panel and 15% of them were active in at least one assay; those are over-represented in the sample as a whole. Calls of active or inactive are those of the source. No stated cut-off is given here; in the data, active means growth inhibition above about 70%; inactive means the rest.

Tests used:
[1] = NCI Yeast Anticancer Drug Screen. Data for the mec2-1 strain (AID 157); details: S. cerevisiae mec2-1 strain, active compounds read high
Outline: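 Each compound was tested on mec2-1 yeast, a strain altered in DNA damage repair or cell cycle control. Growth inhibition is reported relative to vehicle.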

[2] = NCI Yeast Anticancer Drug Screen. Data for the rad14 strain (AID 159);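 further: 0% = growth of vehicle-treated control cultures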; details: S. cerevisiae rad14 strain growth inhibition, active compounds read high
Outline: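 Test compounds were applied to a repair-deficient yeast strain. Its growth was then compared with that of cultures given vehicle alone, and inhibition was expressed relative to those controls.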

[3] = NCI Yeast Anticancer Drug Screen. Data for the sgs1 mgt1 strain (AID 161);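 further: 0% = growth of cultures given vehicle only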; details: S. cerevisiae sgs1 mgt1 strain, active compounds read high
Outline: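 Mutant yeast exposed to compound; growth scored against vehicle-only wells.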

[4] = NCI Yeast Anticancer Drug Screen. Data for the cln2 rad14 strain (AID 165);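 further: 0% = growth equal to vehicle treated cultures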; details: S. cerevisiae cln2 rad14 strain, active compounds read high
Outline: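 Test compounds were added to cln2 rad14 yeast cultures; inhibition of growth was then determined by comparison with vehicle treatment.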

[5] = NCI Yeast Anticancer Drug Screen. Data for the bub3 strain (AID 167); details: S. cerevisiae bub3 mutant strain, active compounds read high
Outline: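 Yeast carrying a defined mutation is treated with each compound, and growth is compared with that of vehicle-exposed cells to give inhibition.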

[6] = NCI Yeast Anticancer Drug Screen. Data for the wt2 strain (AID 169);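 further: 0% = growth of vehicle-treated yeast cultures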; details: S. cerevisiae wt2 strain growth inhibition, active compounds read high
Outline: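 The panel's yeast strains carry defined changes in DNA repair or cell cycle genes. Each strain is grown with compound, and growth loss is scored relative to vehicle.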

[7] = NCI Yeast Anticancer Drug Screen. Data for the sgs1 strain (AID 173);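 further: 0% = growth of vehicle-only control cultures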; details: S. cerevisiae sgs1 mutant, active compounds read high
Outline: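 Vehicle-treated cultures served as reference for growth inhibition of a yeast strain altered in DNA damage repair or cell cycle control after compound exposure.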

[8] = NCI Yeast Anticancer Drug Screen. Data for the mlh1 rad18 strain (AID 175); details: S. cerevisiae mlh1 rad18 strain growth inhibition, active compounds read high
Outline: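 Inhibition values reflect reduced growth of mutant yeast versus vehicle-treated controls following compound exposure; the mutations affect DNA damage repair.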

[9] = NCI Yeast Anticancer Drug Screen. Data for the rad18 strain (AID 177); details: S. cerevisiae rad18 mutant growth inhibition, active compounds read high
Outline: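 Steps: expose repair-mutant yeast to compound; measure growth; express as inhibition relative to vehicle control.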

[10] = NCI Yeast Anticancer Drug Screen. Data for the rad52 strain (AID 147);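 further: 0% = growth of vehicle-treated control cultures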; details: S. cerevisiae rad52 mutant growth inhibition, active compounds read high
Outline: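 Inhibition of yeast growth, referenced to vehicle controls, was the measured output for a strain with defective DNA damage repair.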

[11] = NCI Yeast Anticancer Drug Screen. Data for the wt1 strain (AID 149);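 further: 0% = growth of vehicle-treated wt1 cultures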; details: S. cerevisiae wt1 strain (SPY 50644) growth inhibition, active compounds read high
Outline: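 wt1 yeast, compound-treated; % growth inhibition vs vehicle control.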

[12] = NCI Yeast Anticancer Drug Screen. Data for the rad50EPP+ strain (AID 151);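 further: 0% = growth of vehicle-treated control cultures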; details: S. cerevisiae rad50 mutant strain, active compounds read high
Outline: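 Genetically defined yeast (rad50EPP+, DNA damage repair alteration) is grown with compound, and inhibition of growth is expressed relative to vehicle-treated controls.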

[13] = NCI Yeast Anticancer Drug Screen. Data for the mgt1 strain (AID 153); details: S. cerevisiae mgt1 mutant growth inhibition, active compounds read high
Outline: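 In the mgt1 strain, test compounds were added and growth inhibition was determined relative to vehicle-treated controls.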

[14] = NCI Yeast Anticancer Drug Screen. Data for the rad50 strain (AID 155);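 further: 0% = growth of vehicle-only cultures of the same strain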; details: S. cerevisiae rad50 strain growth inhibition, active compounds read high
Outline: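 Genetically altered yeast (DNA repair pathway); compound treatment; growth inhibition vs vehicle ctrl.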

[15] = NCI Yeast Anticancer Drug Screen. Data for the mlh1 strain (AID 171);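 further: 0% = growth of vehicle-treated control cultures of the same strain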; details: S. cerevisiae mlh1 strain growth inhibition, active compounds read high
Outline: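 Inhibition values reflect reduced yeast growth in the presence of compound, referenced to vehicle controls, using a strain chosen for its alteration in DNA repair or cell cycle control.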

[16] = NCI Yeast Anticancer Drug Screen. Data for the CLN2oe strain (AID 163);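 further: 0% = growth of vehicle-only control cultures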; details: S. cerevisiae CLN2oe strain, active compounds read high
Outline: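 First, the altered yeast strain was treated with each compound; second, its growth was measured; finally, inhibition was derived by comparison with vehicle controls.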

[17] = at 5.0 µM (retest, dose inferred, filed as 0.5)
[18] = at 50.0 µM (retest, dose inferred, filed as 5.0)

Measured: growth inhibition

Cc1ccc(CSC(N)=Nc2ccccc2)cc1C
inactive: [1]; [17] -11% | [1]; at 11.0 µM -11% | [1]; at 33.0 µM 1% | [1]; [18] -22% | [1]; at 50.0 µM 24.2% | [1]; at 100.0 µM 40% | [2]; at 1.2 µM -22% | [2]; at 3.7 µM -14% | [2]; at 11.0 µM -17% | [2]; at 33.0 µM 10% | [2]; at 100.0 µM 64% | [3]; [17] -10% | [3]; [18] 38% | [3]; at 50.0 µM 53.2% | [4]; [17] -16% | [4]; [18] 14% | [4]; at 50.0 µM -4.5% | [5]; at 1.2 µM 4% | [5]; at 3.7 µM 5% | [5]; [17] 11% | [5]; at 11.0 µM -4% | [5]; at 33.0 µM 14% | [5]; [18] 22% | [5]; at 100.0 µM 34% | [6]; at 1.2 µM 2% | [6]; at 3.7 µM -3% | [6]; at 11.0 µM -13% | [6]; at 33.0 µM -5% | [6]; at 100.0 µM 66% | [7]; at 1.2 µM 6% | [7]; at 3.7 µM 0% | [7]; at 11.0 µM 7% | [7]; at 33.0 µM 19% | [8]; [17] -5% | [8]; [18] 41% | [8]; at 50.0 µM 42% | [9]; at 1.2 µM 6% | [9]; at 3.7 µM -7% | [9]; at 11.0 µM 2% | [9]; at 33.0 µM 0% | [9]; at 100.0 µM 31%
active: [5]; at 50.0 µM 80% | [7]; at 100.0 µM 73%

CCCCCCCCCCC(=O)Cl
active: [11]; at 100.0 µM 85% | [13]; at 100.0 µM 85% | [14]; [17] 100% | [14]; [18] 98% | [1]; [17] 100% | [1]; [18] 98% | [1]; at 100.0 µM 83% | [2]; at 100.0 µM 88% | [6]; at 100.0 µM 82% | [15]; at 100.0 µM 82% | [7]; at 100.0 µM 90% | [8]; [17] 100% | [8]; [18] 99% | [9]; at 100.0 µM 89%
inactive: [10]; at 1.2 µM 13% | [10]; at 3.7 µM 13% | [10]; at 11.0 µM 12% | [10]; at 33.0 µM 9% | [10]; at 100.0 µM 31% | [11]; at 1.2 µM 9% | [11]; at 3.7 µM -2% | [11]; at 11.0 µM -5% | [11]; at 33.0 µM -5% | [12]; at 1.2 µM 18% | [12]; at 3.7 µM 22% | [12]; at 11.0 µM 25% | [12]; at 33.0 µM 40% | [12]; at 100.0 µM 46% | [13]; at 1.2 µM -21% | [13]; at 3.7 µM -25% | [13]; at 11.0 µM -28% | [13]; at 33.0 µM -32% | [14]; at 1.2 µM 14% | [14]; at 3.7 µM 18% | [14]; at 11.0 µM 2% | [14]; at 33.0 µM 9% | [14]; at 50.0 µM 58.2% | [14]; at 100.0 µM 29% | [1]; at 1.2 µM -1% | [1]; at 3.7 µM 7% | [1]; at 11.0 µM -9% | [1]; at 33.0 µM -23% | [1]; at 50.0 µM 7.75% | [2]; at 1.2 µM -1% | [2]; at 3.7 µM -2% | [2]; at 11.0 µM -8% | [2]; at 33.0 µM 39% | [3]; [17] -18% | [3]; [18] 36% | [3]; at 50.0 µM 56.9% | [4]; [17] 36% | [4]; [18] 58% | [4]; at 50.0 µM 31.9% | [5]; at 1.2 µM -9% | [5]; at 3.7 µM -4% | [5]; [17] 16% | [5]; at 11.0 µM -34% | [5]; at 33.0 µM -33% | [5]; [18] 64% | [5]; at 50.0 µM 12.1% | [5]; at 100.0 µM 54% | [6]; at 1.2 µM 5% | [6]; at 3.7 µM 1% | [6]; at 11.0 µM -4% | [6]; at 33.0 µM -2% | [15]; at 1.2 µM 14% | [15]; at 3.7 µM 7% | [15]; at 11.0 µM 5% | [15]; at 33.0 µM 2% | [7]; at 1.2 µM 18% | [7]; at 3.7 µM 14% | [7]; at 11.0 µM 15% | [7]; at 33.0 µM 25% | [8]; at 50.0 µM -13.4% | [9]; at 1.2 µM 25% | [9]; at 3.7 µM 21% | [9]; at 11.0 µM 15% | [9]; at 33.0 µM 9%

COC1=CC(=O)C2C(C1=O)C(c1ccc(Cl)cc1)[C@@H]2C (some centres undefined)
inactive: [10]; at 1.2 µM 12% | [10]; at 3.7 µM 25% | [11]; at 1.2 µM 11% | [11]; at 3.7 µM 23% | [12]; at 1.2 µM 29% | [12]; at 3.7 µM 64% | [13]; at 1.2 µM 21% | [13]; at 3.7 µM 30% | [14]; at 1.2 µM 2% | [14]; at 3.7 µM 12% | [14]; [17] 4% | [1]; at 1.2 µM 34% | [1]; at 3.7 µM 49% | [1]; [17] -12% | [3]; [17] -10% | [16]; at 1.2 µM 19% | [16]; at 3.7 µM 29% | [4]; [17] 30% | [5]; at 1.2 µM 24% | [5]; at 3.7 µM 53% | [5]; [17] 41% | [6]; at 1.2 µM 6% | [6]; at 3.7 µM 22% | [15]; at 1.2 µM 20% | [15]; at 3.7 µM 39% | [7]; at 1.2 µM 33% | [7]; at 3.7 µM 48% | [8]; [17] 23% | [9]; at 1.2 µM 14% | [9]; at 3.7 µM 29%
active: [10]; at 11.0 µM 98% | [10]; at 33.0 µM 99% | [10]; at 100.0 µM 99% | [11]; at 11.0 µM 99% | [11]; at 33.0 µM 99% | [11]; at 100.0 µM 99% | [12]; at 11.0 µM 98% | [12]; at 33.0 µM 98% | [12]; at 100.0 µM 98% | [13]; at 11.0 µM 99% | [13]; at 33.0 µM 99% | [13]; at 100.0 µM 99% | [14]; at 11.0 µM 98% | [14]; at 33.0 µM 98% | [14]; [18] 98% | [14]; at 50.0 µM 90.5% | [14]; at 100.0 µM 98% | [1]; at 11.0 µM 99% | [1]; at 33.0 µM 98% | [1]; [18] 99% | [1]; at 50.0 µM 93.8% | [1]; at 100.0 µM 99% | [3]; [18] 98% | [3]; at 50.0 µM 92% | [16]; at 11.0 µM 99% | [16]; at 33.0 µM 99% | [16]; at 100.0 µM 99% | [4]; [18] 98% | [4]; at 50.0 µM 90.5% | [5]; at 11.0 µM 99% | [5]; at 33.0 µM 99% | [5]; [18] 99% | [5]; at 50.0 µM 90.8% | [5]; at 100.0 µM 99% | [6]; at 11.0 µM 94% | [6]; at 33.0 µM 98% | [6]; at 100.0 µM 99% | [15]; at 11.0 µM 98% | [15]; at 33.0 µM 99% | [15]; at 100.0 µM 99% | [7]; at 11.0 µM 99% | [7]; at 33.0 µM 99% | [7]; at 100.0 µM 98% | [8]; [18] 98% | [8]; at 50.0 µM 90.5% | [9]; at 11.0 µM 97% | [9]; at 33.0 µM 99% | [9]; at 100.0 µM 99%
